Among the data in PubChem BioAssay (NCATS) are outcome, Potency and activity change, negative = viability loss values, retold here.

Experiment [1] deals with Calcium and integrin-binding protein 1 (Homo sapiens) (UniProt Q99828). In words: Primary qHTS for Identification of Calcium Integrin Binding Protein 1 (CIB1) Competitor (AID 1508620).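 Further: GST tagged CIB1 binding a fluorescein labelled alphaIIb integrin peptide tracer; top concentration of the series differs between compounds.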 The method, boiled down: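 CIB1-GST (1 uM final) and compound incubated 15 min at room temperature before adding FITC-alphaIIb peptide tracer (100 nM final). Competition for binding read by fluorescence polarization (ex 480, em 540) after another 15 min at room temperature.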
In general terms: Quantitative high-throughput screening tests each substance at several concentrations.

Experiment [2] is described as follows: Primary qHTS for small molecule stabilizers of the endoplasmic reticulum resident proteome: Secreted ER Calcium Modulated Protein (SERCaMP) assay (AID 1508630). Further: potency means the concentration at half of the fitted maximal effect. The method, boiled down:
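The SH-SY5Y reporter protocol was run at 3 concentrations up to 38.3 uM (primary) or 11 concentrations (follow-up): 16 h compound, 100 nM thapsigargin for 4 h, then extracellular luciferase luminescence.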

Experiment [3] in a line: Primary qHTS for inhibitors of nuclear receptor binding SET domain protein 2 (NSD2) in an isogenic RCH-ACV NSD2 p.E1099K mutant (9B) (AID 1645876). Further: nearly all actives have a fitted effect of over 70% in size. Further: potency means the concentration at half of the fitted maximal effect.
Experiment [4] deals with Cytochrome P450 2D6 (Homo sapiens) (UniProt P10635). The experiment is described as follows: Cytochrome P450 family 2 subfamily D member 6 (CYP2D6) small molecule antagonists: luciferase biochemical (cell-free) qHTS assay (AID 1645840; active means well fitted curve in the direction sought with a large enough effect in the repeat runs; an effect the other way counts as inactive or inconclusive; further: nearly all actives have a fitted effect of over 55% in size; further: potency means the concentration at half of the fitted maximal effect). The method, boiled down:
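P450-Glo CYP2D6 system: proluciferin substrate converted by enzyme to luciferin, read by luminescence proportional to activity. Enzyme-substrate mix with compound 10 min at room temperature, then NADPH regeneration 1 h before detection reagent.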

Experiment [5] addresses Cytochrome P450 2C9 (Homo sapiens) (UniProt P11712). The experiment is described as follows: Cytochrome P450 family 2 subfamily C member 9 (CYP2C9) small molecule antagonists: luciferase biochemical (cell-free) qHTS assay (AID 1645842; active means well fitted curve in the direction sought with a large enough effect in the repeat runs; an effect the other way counts as inactive or inconclusive; further: nearly all actives have a fitted effect of over 55% in size; further: potency means the concentration at half of the fitted maximal effect). The method, boiled down:
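P450-Glo CYP2C9 system: proluciferin substrate with enzyme in mix containing 0.4% BSA, 10 min at room temperature, then NADPH regeneration solution added and incubated 1 h at 37C. Detection reagent stopped reaction; luminescence read after 20 min as RLU.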

Experiment [6] concerns the target Cytochrome P450 3A4 (Homo sapiens) (UniProt P08684). In words: Cytochrome P450 family 3 subfamily A member 4 (CYP3A4) small molecule antagonists: luciferase qHTS assay (AID 1645841; active means well fitted curve in the direction sought with a large enough effect in the repeat runs; an effect the other way counts as inactive or inconclusive; further: nearly all actives have a fitted effect of over 45% in size). The method, boiled down: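 Luminescent CYP3A4 activity readout: compounds plus enzyme-substrate mix 10 min at room temperature, reaction started with NADPH regenerating system for 1 h, stopped with detection reagent, read after 20 min. Ketoconazole served as control.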

Values joined by “and” are separate entries in the source; they are usually repeats but may differ in a detail not shown here. Equal values may be shown once. Inconclusive results are not listed. Entries that show only a call come without a potency. Some structures have more than one record in an assay (separate samples or runs), and their calls can disagree. Active and inactive are the calls of the source. Unless noted, the call rests on the fitted dose curve; in most records, active means well fitted curve in the direction sought with a large enough effect; inconclusive means small, poorly fitted or top-dose-only effect, or another doubt; inactive means no such curve, though single readings can be large; an effect the other way counts as inactive or inconclusive.

Calcium and integrin-binding protein 1 (Homo sapiens), sequence (Q99828 whole entry, looked up): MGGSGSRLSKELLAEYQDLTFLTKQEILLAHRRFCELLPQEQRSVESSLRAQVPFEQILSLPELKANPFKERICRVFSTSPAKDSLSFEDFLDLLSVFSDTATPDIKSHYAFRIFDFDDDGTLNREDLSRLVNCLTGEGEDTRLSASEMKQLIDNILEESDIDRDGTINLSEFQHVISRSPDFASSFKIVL
Cytochrome P450 2C9 (Homo sapiens), sequence (P11712 whole entry, looked up): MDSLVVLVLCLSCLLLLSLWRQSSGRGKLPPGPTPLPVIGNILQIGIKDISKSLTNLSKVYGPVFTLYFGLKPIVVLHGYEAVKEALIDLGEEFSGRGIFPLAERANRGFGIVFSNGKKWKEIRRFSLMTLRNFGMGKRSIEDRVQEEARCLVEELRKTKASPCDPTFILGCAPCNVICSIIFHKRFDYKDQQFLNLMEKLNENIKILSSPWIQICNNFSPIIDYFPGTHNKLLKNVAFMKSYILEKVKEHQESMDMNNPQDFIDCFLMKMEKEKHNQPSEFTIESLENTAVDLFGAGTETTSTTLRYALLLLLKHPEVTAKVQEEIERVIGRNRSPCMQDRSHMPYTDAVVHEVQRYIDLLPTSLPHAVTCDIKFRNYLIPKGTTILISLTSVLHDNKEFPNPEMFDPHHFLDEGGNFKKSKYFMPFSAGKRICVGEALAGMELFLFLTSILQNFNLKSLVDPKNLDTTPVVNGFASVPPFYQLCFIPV
Cytochrome P450 2D6 (Homo sapiens), sequence (P10635 whole entry, looked up): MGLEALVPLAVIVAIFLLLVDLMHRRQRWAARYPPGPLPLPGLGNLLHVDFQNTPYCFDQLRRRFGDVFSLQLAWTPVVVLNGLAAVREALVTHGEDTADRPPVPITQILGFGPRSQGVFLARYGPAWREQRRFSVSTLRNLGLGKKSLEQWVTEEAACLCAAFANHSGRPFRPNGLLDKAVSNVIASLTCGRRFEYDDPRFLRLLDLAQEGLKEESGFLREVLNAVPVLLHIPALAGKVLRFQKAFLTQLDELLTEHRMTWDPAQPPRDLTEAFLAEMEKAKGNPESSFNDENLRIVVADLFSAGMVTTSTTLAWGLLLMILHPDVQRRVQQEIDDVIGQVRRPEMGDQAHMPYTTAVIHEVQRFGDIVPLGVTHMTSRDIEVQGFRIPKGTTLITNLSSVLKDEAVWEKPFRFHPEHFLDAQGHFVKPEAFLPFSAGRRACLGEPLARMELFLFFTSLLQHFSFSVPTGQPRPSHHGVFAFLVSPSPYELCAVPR
Cytochrome P450 3A4 (Homo sapiens), sequence (P08684 whole entry, looked up): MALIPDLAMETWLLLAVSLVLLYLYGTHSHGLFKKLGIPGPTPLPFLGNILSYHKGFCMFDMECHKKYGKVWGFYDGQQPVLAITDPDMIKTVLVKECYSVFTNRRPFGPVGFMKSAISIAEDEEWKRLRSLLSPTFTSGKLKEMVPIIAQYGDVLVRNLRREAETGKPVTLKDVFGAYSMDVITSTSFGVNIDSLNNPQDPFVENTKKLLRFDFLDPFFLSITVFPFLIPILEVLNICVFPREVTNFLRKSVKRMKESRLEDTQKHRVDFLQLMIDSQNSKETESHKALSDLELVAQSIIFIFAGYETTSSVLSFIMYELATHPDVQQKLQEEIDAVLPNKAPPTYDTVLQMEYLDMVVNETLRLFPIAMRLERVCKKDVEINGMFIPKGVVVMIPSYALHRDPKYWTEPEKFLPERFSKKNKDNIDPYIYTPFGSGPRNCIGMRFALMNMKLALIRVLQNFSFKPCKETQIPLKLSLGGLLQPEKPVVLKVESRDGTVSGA

`CCOc1cc(N2CCC(O)CC2)ccc1Nc1ncc2c(n1)N(C)c1ccccc1C(=O)N2C`: in experiment [1], the outcome was inactive. The Potency entry in experiment [2] is “inactive”. In addition, the Potency in experiment [3] was 2.35 µM (active).
`CO[C@@H]1[C@H](N(C)C(=O)c2ccccc2)C[C@H]2O[C@]1(C)n1c3ccccc3c3c4c(c5c6ccccc6n2c5c31)C(=O)NC4`: the result in experiment [1] was inactive. Further, the Potency entry in experiment [2] is “inactive”. The Potency in experiment [3] is 1.3 µM (active) and 1.05 µM (active).
`COc1ccc([C@@H]2CC(=O)c3c(O)cc(O[C@@H]4O[C@H](CO[C@@H]5O[C@@H](C)[C@H](O)[C@@H](O)[C@@H]5O)[C@@H](O)[C@H](O)[C@@H]4O)cc3O2)cc1O`: the outcome in experiment [1] was inactive. Besides, the Potency entry in experiment [2], in experiment [4] and in experiment [5] was “inactive” throughout.
Consider `CCOC(=O)C1=C[C@@]2(CC)CCCN3CCc4c(n1c1ccccc41)[C@H]32`, for which, in experiment [2], the Potency entry was “inactive”.
Regarding `C[C@H](NC(=O)Cc1cc(F)cc(F)c1)C(=O)N[C@@H]1C(=O)N(C)c2ccccc2-c2ccccc21`, in experiment [1], the result was inactive. Moreover, in experiment [3], the Potency result was “inactive”.
`Nc1nccc(-c2ccc3noc(-c4ccc(Cl)cc4)c3c2)n1`: the Potency entry in experiment [2] and in experiment [3] was “inactive” in each case.
Regarding `COc1cc(Nc2ncc3c(n2)-c2ccc(Cl)cc2C(c2c(F)cccc2OC)=NC3)ccc1C(=O)O`, in experiment [1], the result was inactive. Besides, the Potency entry in experiment [5] is “inactive”. In addition, the Potency in experiment [3] was 115 nM (active) and 20.5 nM (active) and 66.1 nM (active).
As for `O=C(Nc1cccnc1)N1CCC(Cc2cccc(Oc3ccc(C(F)(F)F)cn3)c2)CC1`, the result in experiment [1] was inactive. Besides, the Potency entry in experiment [2] was “inactive”. Besides, the Potency in experiment [4] is 4.25 µM (active); in experiment [5] it was 10.7 µM (active); in experiment [3] it was 6.49 µM (active) and 7.42 µM (active).
Take `O=C(c1cc(Cc2n[nH]c(=O)c3ccccc23)ccc1F)N1CCN(C(=O)C2CC2)CC1`: the outcome in experiment [1] was inactive. Also, the Potency entry in experiment [2] was “inactive”. Besides, the Potency in experiment [3] was 6.61 µM (active).
Regarding `O=C1[C@H](Cc2ccc(O)cc2)N2C(=O)CCN(C(=O)NCc3ccccc3)[C@H]2CN1Cc1cccc2ccccc12`, the outcome in experiment [1] was inactive. The Potency in experiment [3] was 3.72 µM (active).
For the compound `Cc1ccc2c(c1)C(=O)[C@@]1(O)CCN(c3ccccc3)C1=N2`, the Potency entry in experiment [2] and in experiment [4] was “inactive” each time.
`CC1(C)Cc2c(-c3ccccc3)c(-c3ccc(Cl)cc3)c(CC(=O)O)n2C1`: the Potency result in experiment [2] is “inactive”.
For the compound `Cc1ccccc1C(C(=O)NC1CCCC1)N(C(=O)Cn1cnc2ccccc21)c1cccc(F)c1` (stereo unspecified), in experiment [2], the Potency result is “inactive”.
As for `CCCS(=O)(=O)Nc1ccc(F)c(C(=O)c2c[nH]c3ncc(-c4ccc(Cl)cc4)cc23)c1F`, the Potency result in experiment [2] was “inactive”. The Potency in experiment [3] is 18.4 µM (active) and inactive.
`CN([C@@H](Cc1ccc(OS(=O)(=O)c2cccc3cnccc23)cc1)C(=O)N1CCN(c2ccccc2)CC1)S(=O)(=O)c1cccc2cnccc12`: in experiment [3], the activity change, negative = viability loss is 7.52% [at 4.96 µM] (inactive).
Consider `CC1(C)SCCN(S(=O)(=O)c2ccc(OCC#CCO)cc2)[C@@H]1C(=O)NO`, for which, in experiment [1], the outcome was inactive. Moreover, the Potency result in experiment [2] is “inactive”.
Take `COc1cc2nccc(Oc3ccc(NC(=O)NC4CC4)c(Cl)c3)c2cc1C(N)=O`: in experiment [1], the result was inactive. Further, the Potency result in experiment [2] and in experiment [4] was “inactive” each time. The Potency in experiment [5] is 12 µM (active).
On to `CCn1c(-c2nonc2N)nc2cnc(Oc3cccc(NC(=O)c4ccc(OCCN5CCOCC5)cc4)c3)cc21`, for which the Potency entry in experiment [2] is “inactive”. The Potency in experiment [3] is 3.26 µM (active) and 662 nM (active).
Regarding `OCCC#Cc1nc(-c2ccc(F)cc2)c(-c2ccncc2)n1CCCc1ccccc1`, the result in experiment [1] was inactive. Also, in experiment [3], the Potency was 16.4 µM (active) and 11.8 µM (active).
Turning to `CCc1cc(Nc2nccc(-c3c(-c4ccc(OC)c(C(=O)Nc5c(F)cccc5F)c4)nc4ccccn34)n2)c(OC)cc1N1CCC(N2CCN(S(C)(=O)=O)CC2)CC1`, the Potency in experiment [2] was 0.006 µM (active).
Consider `Cc1ccc(NC(=O)c2cccc(C(C)(C)C#N)c2)cc1Nc1ccc2ncn(C)c(=O)c2c1`, for which the outcome in experiment [1] was inactive. The Potency entry in experiment [2] was “inactive”. In addition, the Potency in experiment [4] is 12 µM (active); in experiment [5] it was 8.49 µM (active); in experiment [3] it was 10.5 µM (active).
As to `CCOc1cc(C=C2C(=O)N(c3ccccc3)N=C2C)cc(Cl)c1OCC(=O)OC`, the Potency entry in experiment [2] was “inactive”.
For the compound `CCN(CCCO)CCCOc1ccc2c(Nc3cc(CC(=O)Nc4cccc(F)c4)[nH]n3)ncnc2c1`, in experiment [6], the Potency entry is “inactive”.
For `CCn1c(-c2nonc2N)nc2c(C#CC(C)(C)O)ncc(OC[C@H]3CCCNC3)c21`, the result in experiment [1] was inactive. Also, the Potency result in experiment [2] was “inactive”. For the same compound, the Potency in experiment [3] was 1.32 µM (active).
Consider `O=C(NOC[C@H](O)CO)c1ccc(F)c(F)c1Nc1ccc(I)cc1F`, for which the result in experiment [1] was inactive. Also, the Potency in experiment [5] is 16.9 µM (active). The Potency entry in experiment [3] is “inactive”.
For the compound `COCCNCCCn1c(C(=O)CF)c(-c2ccc(C)cc2)c2c(N)ncnc21`, the result in experiment [1] was inactive. Also, the Potency in experiment [3] was 18.6 µM (active).
